# PubChem BioAssay
# Target: Calmodulin-1 (Homo sapiens) (UniProt P0DP23)
# Test: CALM1 binders on microarrays, EGTA buffer, profiling panel, biochemical, small-molecule microarray, Cy5-labelled CALM1 (AID 1111);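 further: labelled calmodulin applied in Tris saline Tween buffer holding calcium plus EGTA and DTT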
# Conditions: Cy5-CALM1 binding fluorescence, higher = more signal
row,Compound,composite z-score
1,COc1ccc(OC[C@@H](CO)OC)cc1,-0.584
2,COc1ccc(OC[C@H]2CN3[C@@H](CC[C@@H](C)[C@@H]3c3ccc(Br)cc3)C(=O)O2)cc1,-0.146
3,Cc1ccc(S(=O)(=O)N[C@@H]2COC(=O)CC=C[C@@H](C)[C@H](NS(=O)(=O)c3ccc(C)cc3)COC(=O)[C@H](C)NC(=O)CC=C[C@H]2C)cc1,-0.683
4,CC(C)CON=C1C[C@@H](O)[C@@H](O)[C@@H]2[C@@H]3C(=O)N(C(C)(C)C)C(=O)[C@@H]3CC[C@@H]12,-1.39
5,CCOC(=O)CCN1C(=O)[C@H]2[C@H]3[C@H](O)[C@H](O)CC(=O)[C@@H]3CC[C@H]2C1=O,0.0068
6,CCOC(=O)[C@H](CC(C)C)NC(=O)CCC1CC(OC(=O)NCc2ccc3c(c2)OCO3)CC2(CCCC(COC(=O)NCCC(C)C)O2)O1 (stereo partly specified),-0.344

# Target: Calmodulin-1 (Homo sapiens) (UniProt P0DP23)
# Test: calcium-bound CALM1 binders on microarrays, profiling panel, artefact control for SMM control-protein annotation, biochemical, small-molecule microarray, Cy5-labelled CALM1, plus calcium (AID 1112);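 further: score merges spot fluorescence with signal to noise from triplicate slides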
# Conditions: Cy5-CALM1 binding fluorescence, higher = more signal
row,Compound,composite z-score
1,O=C1C[C@@H](O)[C@@H](O)[C@@H]2[C@@H]3C(=O)N(c4ccc(F)cc4F)C(=O)[C@@H]3CC[C@H]12,-0.519
2,Cc1cc(C)c(-c2cc([C@H](C)ON=C[C@@H](C)[C@H](OCc3ccccc3)C(C)C)on2)c(C)c1,-0.34
3,CCN1C(=O)[C@H]2[C@H]3[C@H](O)[C@H](O)CC(=NOCC=C(C)CCC=C(C)C)[C@@H]3CC[C@H]2C1=O,-0.347
4,CC(CCC(=O)OC[C@H]1O[C@H](C#Cc2ccccc2)C=C[C@@H]1Oc1ccc(C)cc1)=NOC[C@@H](C)[C@H](OCc1ccccc1)C(C)C,-0.336
5,CCOC(=O)CCN1C(=O)[C@H]2[C@H]3[C@H](O)[C@H](O)CC(=NO[C@@H]4O[C@H](CO)[C@@H](O)[C@H](O)[C@H]4O)[C@H]3CC[C@H]2C1=O,-0.847
6,CC1(C)O[C@H]2OC([C@H](O)CON3C(=O)c4ccccc4C3=O)[C@H](O)[C@H]2O1 (stereo partly specified),-0.539
7,CC(CCN1CCc2nc(-c3ccccc3)c(-c3ccccc3)cc2C1)=NO[C@H](C)c1cn([C@H](CO)Cc2ccccc2)nn1,0.509
8,CON=C(C)CCN1CCCc2nc(C)c(C)cc21,-1.02
9,CC(=O)OC[C@H]1O[C@@H](ON=C(C)CCC(=O)OC[C@H]2O[C@H](C#Cc3ccccc3)C=C[C@@H]2Oc2ccc(C)cc2)[C@H](OC(C)=O)[C@@H](OC(C)=O)[C@@H]1OC(C)=O,-0.304
10,CCN1C(=O)[C@H]2[C@H]3[C@H](O)[C@H](O)CC(=NO[C@H](C)c4cn([C@H](CO)Cc5ccccc5)nn4)[C@@H]3CC[C@H]2C1=O,-0.0865
11,CC(=O)OC[C@H]1O[C@@H](ON=C(C)C)[C@H](OC(C)=O)[C@@H](OC(C)=O)[C@@H]1OC(C)=O,-0.678
12,CC(C)CON=C1C[C@@H](O)[C@@H](O)[C@@H]2[C@@H]3C(=O)N(c4ccc(F)cc4F)C(=O)[C@@H]3CC[C@@H]12,-0.541
13,C=C(C)C(=O)OC[C@H]1CN2[C@@H](CC[C@@H](C)[C@@H]2c2ccc(Br)cc2)C(=O)O1,-0.395
14,CC(CCN1CCCc2nc(C)c(C)cc21)=NOC[C@@H](O)COCc1ccco1,-2.31
15,O=C1C=C[C@@H](O)[C@@H]2[C@@H]3C(=O)N(Cc4ccc5c(c4)OCO5)C(=O)[C@@H]3CC[C@@H]12,-0.508
16,CC(C)(C)N1C(=O)[C@H]2[C@H]3[C@H](O)[C@H](O)CC(=NOC[C@@H](O)COCc4ccco4)[C@@H]3CC[C@H]2C1=O,0.314
17,C=CC[C@@H]1C=CC(ON=C(C)C)[C@@H](CO)O1 (stereo partly specified),0.0283
18,CCC1=NOC(CCC2CC(OC(=O)NCc3cccc4c3OCO4)CC3(CCCC(COC(=O)NCCc4ccc(Cl)cc4)O3)O2)C1 (stereo unspecified),-0.532
19,C#CCCCON=C1C[C@@H](O)[C@@H](O)[C@@H]2[C@@H]3C(=O)N(C4CCCCC4)C(=O)[C@@H]3CC[C@@H]12,-0.342
20,CC(=O)OC[C@H]1O[C@H](CC=NOC[C@@H](O)COCc2ccco2)C=C[C@@H]1OC(C)=O,-2.22
21,CC(C)=NOC(C)CN1CCCc2nc(C)c(C)cc21 (stereo unspecified),-0.869
22,CCOC(=O)[C@H](Cc1ccccc1)NC(=O)CCC1CC(OC(=O)NCc2cccc3ccccc23)CC2(CCCC(COC(=O)NCC3CCCCC3)O2)O1 (stereo partly specified),-0.525
23,O=C1C[C@H](c2ccccc2)[C@H](c2ccc(Br)cc2)O1,-0.447
24,COC(=O)[C@H](C)NC(=O)CCC1CC(OC(=O)NCCc2ccc(F)cc2)CC2(CCCC(COC(=O)NCC3CCCCC3)O2)O1 (stereo partly specified),-0.039
25,CN1CCc2nc(-c3ccccc3)c(-c3ccccc3)cc2C1,-0.414
